PubChem BioAssay
Calls of active or inactive are those of the source. How the calls were made is not given here.

The compounds below were run against Pantothenate synthetase (Mycobacterium tuberculosis (strain ATCC 25618 / H37Rv)) (UniProt P9WIL5) (assay: Recombinant Mtb pantothenate synthetase (PanC) inhibitors, coupled enzyme, confirmatory (AID 375;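 further: 0% = full reaction with vehicle and 100% = no enzyme background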)). Conditions: coupled enzyme assay; at 10 µM, active compounds read high.
Sequence of Pantothenate synthetase (Mycobacterium tuberculosis (strain ATCC 25618 / H37Rv)) (P9WIL5 whole entry, looked up): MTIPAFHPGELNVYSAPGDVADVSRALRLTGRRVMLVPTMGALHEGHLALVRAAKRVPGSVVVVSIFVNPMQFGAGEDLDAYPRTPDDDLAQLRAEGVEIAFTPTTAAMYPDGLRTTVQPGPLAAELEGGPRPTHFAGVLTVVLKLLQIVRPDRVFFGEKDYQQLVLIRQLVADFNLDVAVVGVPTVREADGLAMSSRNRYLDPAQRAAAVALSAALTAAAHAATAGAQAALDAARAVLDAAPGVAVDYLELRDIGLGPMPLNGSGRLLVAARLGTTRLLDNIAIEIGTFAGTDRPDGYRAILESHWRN
For `CS(=O)(=O)NCCSCc1c(F)cccc1Cl`, the inhibition was 3% (inactive). For `CC1Cc2cc(/C(O)=C3/C(=O)C(=O)N(CCN4CCOCC4)C3c3cccc(O)c3)ccc2O1` (stereo not drawn), the inhibition was 6% (inactive). `COc1ccc(Br)cc1S(=O)(=O)N1CCOCC1` was tested, and the inhibition was 0% (inactive). In the case of `O=C(CCCCn1c(=O)[nH]c2ccsc2c1=O)NCc1cccnc1`, the inhibition is reported as 5% (inactive). In the case of `CCOCC(=O)Nc1nc2ccc(OC)cc2s1`, the inhibition is reported as 0% (inactive). With `CCOc1cccc(/C(O)=C2/C(=O)C(=O)N(CCN3CCOCC3)C2c2cccnc2)c1` (stereo not drawn) the inhibition was 0% (inactive). With `Cc1cc(C(=O)NCCN2CCN(c3cccc(Cl)c3)CC2)n(-c2ccccc2)n1` the inhibition was 0% (inactive). `O=C(c1cccnc1)N1CCN(Cc2ccc3c(c2)OCO3)CC1` was tested, and the inhibition was 0% (inactive). `Cc1ccc(Cl)cc1NC(=O)CSc1nnc(C)n1-c1ccccc1` was tested, and the inhibition was 0% (inactive). With `NC(=O)COC(=O)c1ccc(S(=O)(=O)N2CCCCCC2)cc1` the inhibition was 0% (inactive). With `Cc1noc(C)c1S(=O)(=O)N1CCC(C(=O)N2CCN(Cc3ccc4c(c3)OCO4)CC2)CC1` the inhibition was 0% (inactive). `Nc1nc(Cl)nc2c1ncn2[C@H]1C[C@H](O)[C@@H](CO)O1` was tested, and the inhibition was 0% (inactive). `Cc1c(C(=O)NC2CC2)oc2ccc(S(=O)(=O)N3CCCCCC3)cc12` was tested, and the inhibition was 0% (inactive). In the case of `O=C(O)c1cccn2c(=O)c3ccccc3nc12`, the inhibition is reported as 0% (inactive). In the case of `COc1cccc(C=Nc2ccc3c(c2)OCCO3)c1O`, the inhibition is reported as 3% (inactive). With `O=C(Cn1nnc(-c2ccc(CN3CCOCC3)cc2)n1)NC1CCCCC1` the inhibition was 12% (inactive). With `CCCC(=O)N1CC(=O)Nc2ccc(C)cc2C1c1ccc(F)cc1` (stereo not drawn) the inhibition was 0% (inactive). For `Cc1ccc(NC(=O)c2ccccc2O)cc1`, the inhibition was 1% (inactive). For `CC(=O)N(CCN(C(C)=O)c1ccccc1)c1ccccc1`, the inhibition was 0% (inactive). With `Cc1nc(C)c(C(=O)Nc2ccc(C)c(F)c2)o1` the inhibition was 5% (inactive). In the case of `Cc1ccc2ncnc(NCCCN3CCOCC3)c2c1`, the inhibition is reported as 1% (inactive). For `CCn1c(Cc2ccc(OC)cc2)nnc1SCC(=O)Nc1cccc(C(=O)OC)c1`, the inhibition was 5% (inactive). `CCOC(=O)c1ccc(NC(=O)CSc2ncccn2)cc1` was tested, and the inhibition was 6% (inactive).
